Screening data from PubChem.
Giardia FBPA inh = qHTS Assay for Inhibitors of Fructose-1,6-bisphosphate Aldolase from Giardia Lamblia; purified Giardia FBPA; Potency, µM (top dose mostly 59.6 µM), hits mostly inhibitors; hit rate 0.71% among 290,000; also: nearly all actives have a fitted effect of over 55% in size
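Giardia FBPA (40 nM reagent) was preincubated 10 min at RT with compound (up to 57.5 uM final), then substrate plus GAPDH/TPI/NAD/arsenate coupling system with diaphorase/resazurin was added; resorufin fluorescence (525/598 nm) was read after 20 min.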
Sm TGR inh = qHTS Assay for the Inhibitors of Schistosoma Mansoni Peroxiredoxins. AID 485364, 2010. Potency, µM (top dose mostly 114 µM), most hits filed as inhibitors. purified TGR, DTNB reduction, TNB absorbance 405 nm. hit rate 3% among 360,000. Schistosoma mansoni thioredoxin glutathione reductase (TGR), Q962Y6; also: nearly all actives have a fitted effect of over 60% in size
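TGR 20 nM + NADPH 100 uM (dispensed conc.), cpd preinc 15 min RT; start with NADPH (500 uM addition) then DTNB (15 mM addition). Kinetic TNB absorbance, 405 nm filter. Four-parameter Hill fit across titration.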
Cycloheximide cs = Cycloheximide Counterscreen for Small Molecule Inhibitors of Shiga Toxin | AID 2314, 2010 | hit rate 12% among 300,000 | cell reporter, cycloheximide protein synthesis inhibition counterscreen | max response, %; in the data active = max response mostly above about 13%, no sharp cut-off; inactive = mostly below about 14%; also: read at 38.3 µM for the half of the compounds with a filed dose
LmPK inh = qHTS Assay for Inhibitors of Leishmania Mexicana Pyruvate Kinase (LmPK). purified LmPK, Kinase-Glo ATP luminescence, 1 h. Potency, µM (series often up to 57.5 µM), hits mostly inhibitors. Q27686. hit rate 0.37% among 290,000
Target sequence (Q27686 whole entry, looked up): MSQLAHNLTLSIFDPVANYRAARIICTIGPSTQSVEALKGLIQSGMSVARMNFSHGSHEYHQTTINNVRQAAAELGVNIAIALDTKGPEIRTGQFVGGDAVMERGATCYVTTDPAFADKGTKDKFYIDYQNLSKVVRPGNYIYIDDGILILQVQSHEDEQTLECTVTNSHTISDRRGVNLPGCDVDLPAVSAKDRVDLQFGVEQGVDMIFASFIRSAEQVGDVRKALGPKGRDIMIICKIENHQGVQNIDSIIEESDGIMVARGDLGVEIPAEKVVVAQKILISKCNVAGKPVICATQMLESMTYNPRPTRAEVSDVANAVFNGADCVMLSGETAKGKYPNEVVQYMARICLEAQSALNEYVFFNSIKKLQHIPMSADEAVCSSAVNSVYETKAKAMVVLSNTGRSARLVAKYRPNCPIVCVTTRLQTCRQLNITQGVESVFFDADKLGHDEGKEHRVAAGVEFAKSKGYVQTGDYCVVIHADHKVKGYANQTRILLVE
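In 50 mM imidazole pH 7.2 with 7 mM MgCl2, LmPK (0.1 nM) turned over PEP (0.5 mM) and ADP (0.1 mM) for 1 h at room temperature. Luciferase read-out of ATP.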
TbPYK inhibitor = qHTS of Trypanosoma Brucei Inhibitors | pyruvate kinase (Trypanosoma brucei), Q57TT1 | TbPYK enzyme, Kinase-Glo Plus ATP luminescence, 45 min | Potency, µM (doses to about 76.8 µM), hits mostly inhibitors | hit rate 0.12% among 410,000 | AID 624173, 2012; also: nearly all actives have a fitted effect of over 50% in size
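Quantitative HTS: titrated library compounds versus trypanosomal pyruvate kinase in TEA buffer (pH 7.2) containing KCl, MgCl2, BSA and Tween-20. Reactions were initiated with ADP, 130 uM final. Kinase-Glo Plus luminescence was read after 45 min at RT.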
Shiga inhibitor = A qHTS for Small Molecule Inhibitors of Shiga Toxin; Vero cells, Shiga toxin protein synthesis inhibition reporter; hit rate 9.2% among 290,000; inhibition, % at 38.7 µM; in the data active = inhibition mostly above about 28%, no sharp cut-off; inactive = mostly below about 43%
A number is an active result; i = inactive; ? = inconclusive; nt = not tested or not shown; [ ] = remark or other dose. The full list was thinned out, with hits kept by preference. Unless noted, calls follow the shape of the dose curve; as a rule, active = well fitted curve in the direction sought with a large enough effect; inconclusive = small, poorly fitted or top-dose-only effect, or another doubt; inactive = no such curve, though single readings can be large; an effect the other way counts as inactive or inconclusive.

SMILES | Giardia FBPA inh | Sm TGR inh | Cycloheximide cs | LmPK inh | TbPYK inhibitor | Shiga inhibitor
Cc1cccc(C)c1NC(=O)c1cc(S(N)(=O)=O)c(Cl)cc1O | nt | nt | nt | nt | i | nt
O=C(CCS(=O)(=O)c1nc(-c2cccs2)cc(C(F)(F)F)n1)Nc1cc(Br)ccc1O | nt | 18µM | i | nt | i | i
N#CCCCN1C(=O)C(=C(C#N)C#N)c2ccccc21 | ? | 2.5µM | i | i | i | i
c1ccc(CN2CCN(Cc3cn4cccnc4n3)CC2)cc1 | i | i | i | i | i | i
CCC1c2ccc(C)n2CCN1C(=O)Nc1ccccc1OC (stereo not given) | ? | 25µM | 15 | i | i | 29
Cc1occc1C(=O)N/N=C/c1ccc(-c2ccccc2)cc1 | i | i | 37.0 | i | ? | 75.4
CCCc1[nH]n(-c2nc3ccccc3s2)c(=O)c1C=NCC1CCCO1 (stereo not given) | i | i | 24 | i | i | i
CC(C)c1ccc(NS(=O)(=O)c2ccc3nc(-c4ccccc4)[nH]c3c2)cc1 | nt | i | nt | nt | i | nt
Cc1nc(N)sc1C(=O)N/N=C/c1ccccc1[N+](=O)[O-] | i | i | 36 | i | nt | 126
O=C(Nc1nccs1)c1ncc(Cl)c(Cl)c1Cl | nt | i | 42 | i | i | 66
COc1ccc(Nc2nc(N)nc(N)c2S(=O)(=O)c2ccccc2)cc1 | nt | i | nt | nt | i | nt
CC1=NN(c2ccccc2)C(=O)/C1=C/c1c(O)[nH]c(=S)[nH]c1=O | i | 8.9µM | i | i | i | i
COc1cc(/C=N/NC(=O)c2ccncc2)ccc1OC(C)=O | i | i | i | i | i | i
O=C(CSc1nc(C2CC2)nc2sc3c(c12)CCCC3)NCc1ccco1 | i | i | i | i | i | i
COc1ccc(C(=O)CC(=O)C(=O)Nc2ccc(Cl)cc2)cc1 | i | i | 14.2 | i | i | i
CC(=O)N1CCC[C@@]2(CCN(Cc3ccccc3)C2)C1 | i | nt | nt | nt | i | nt
CCOC(=O)c1ccc(N/C=C2\CCCCC2=O)cc1 | i | i | 25 | i | i | 48
CCOc1ccc2nc(N3CCC(C(=O)N4CCN(C5CCCCC5)CC4)CC3)sc2c1 | i | i | 48 | i | i | 64
CCOc1ccc(Nc2ccc(C(=O)O)cc2[N+](=O)[O-])cc1 | i | i | i | i | i | i
O=C1NC(=S)N/C1=C/c1cccc2ccccc12 | i | i | 29 | i | i | 89
O=[N+]([O-])c1cc(S(=O)(=O)N2CCCC2)ccc1OCc1ccccc1 | i | i | 28 | i | i | i
Cn1nnc2c(NCc3c(F)cccc3F)ncnc21 | nt | i | nt | nt | i | nt
Cc1ccc(OCc2cn3cccnc3n2)cc1 | i | i | 55 | i | i | 104
CC(/C=N/NC(=O)c1sc(N)nc1C)=C\c1ccccc1 | i | i | 44 | i | i | 56
C/C(CCC(=O)OC[C@@H]1O[C@H](C#Cc2ccccc2)C=C[C@@H]1Oc1ccc(C)cc1)=N/OC[C@@H](O)COCc1ccco1 | i[12.9 µM] | nt | nt | nt | nt | nt
SMILES | Giardia FBPA inh | Sm TGR inh | Cycloheximide cs | LmPK inh | TbPYK inhibitor | Shiga inhibitor
Cc1oc(-c2ccccc2F)nc1CS(=O)CC(=O)NCc1ccccc1 (stereo not given) | i | i | i | i | i | i
COc1cccc(/C=N/Nc2ccc(C(=O)O)cc2)c1O | i | i | i | ? | ? | i
CCCc1ccc(C(O)c2ncc(-c3ccc(C)cc3)[nH]2)cc1 (stereo not given) | nt | nt | nt | nt | i | nt
COc1ccc(C(=S)N2CCOCC2)cc1OS(=O)(=O)c1ccccc1[N+](=O)[O-] | i | i | 28 | i | i | i
Cc1cc(OCC(=O)NCC2CCC(C(=O)O)CC2)c2c(C)c(Cc3ccccc3)c(=O)oc2c1 (stereo not given) | i | 31.6µM | i | i | i | i
Nc1ccc(-c2nc3cc([N+](=O)[O-])ccc3o2)cc1 | i | i | 106 | i | i | 74
COc1ccc(NC(=O)Nc2cccs2)cn1 | i | 13µM | 9.5 | i | i | i
O=C(NCCCCc1ccccc1)c1ccc(F)cc1 | nt | nt | nt | nt | i | nt
O=C1OC(Nc2ccc(F)c([N+](=O)[O-])c2)c2ccccc21 (stereo not given) | i | i | i | i | i | i
CCC(=O)Nc1ccc(NC(=O)c2oc3ccccc3c2C)cc1 | i | i | 10 | i | i | i
c1ccc(CCCc2nc(-c3cccnc3)no2)cc1 | i | i | 19 | i | i | 43
O=C1CC(N2CCOCC2)C(=O)N1c1ccccc1Cl (stereo not given) | i | 50µM | i | i | i | i
Cc1ccc(C2C(C#N)=C(N)Oc3c2oc(CO)cc3=O)o1 (stereo not given) | ? | 39.8µM | i | i | i | i
COc1ccc(-c2ccnc3c2c(=O)n(C)c(=O)n3C)cc1OC | nt | i | nt | nt | i | nt
CCOC(=O)Cc1csc(N/N=C\c2ccccc2OC)n1 | i | i | 24 | i | i | 50
CCOC(=O)c1[nH]c(C)c(CCC(=O)NC(C)c2ccccc2)c1C (stereo not given) | nt | i | nt | nt | i | nt
O=[N+]([O-])c1cccc(NC(=S)N2CCc3ccccc3C2)c1 | i | i | 58.7 | i | i | 79.2
Cc1cccc(-c2nc3c(cnn3-c3ccccc3)c(=O)n2-c2ccc(Cl)cc2)c1 | nt | i | nt | nt | i | nt
OC1(CNCc2ccccc2)C2CC3CC(C2)CC1C3 (stereo not given) | i | i | i | i | i | i
O=C(NCCCc1ccccc1)c1cccc([N+](=O)[O-])c1 | i | i | 22.0 | i | i | i
Cc1ccc(C(=O)NC(=S)NCc2ccccc2)cc1 | i | 6.3µM | 16 | i | i | i
CN(C)S(=O)(=O)c1cccc(C(=O)Nc2ccc3c(c2)CCC3)c1 | i | i | 43.4 | i | i | 105.6
Cc1ccc(/C=C/C(=O)NCCc2ccccc2)o1 | i | 3.2µM | 40 | i | ? | 77
COc1ccc(C)cc1NC(=O)C(Sc1nnc(-c2cccs2)o1)c1ccccc1 (stereo not given) | i | i | i | i | i | i
O=C(c1cc(C2CC2)nn1-c1ccccc1)N1CCN(S(=O)(=O)c2ccccc2)CC1 | nt | i | nt | nt | i | nt
SMILES | Giardia FBPA inh | Sm TGR inh | Cycloheximide cs | LmPK inh | TbPYK inhibitor | Shiga inhibitor
CCN1CCC(N(Cc2ccc(F)cc2)C(=O)Nc2cc(Cl)ccc2C(=O)OC)CC1 | nt | i | nt | nt | i | nt
CN1CCN(C(=O)Nc2ccccc2CC[N+](=O)[O-])CC1 | i | 31.6µM | i | i | i | i
CC(C)C[C@H](NC(=O)CNC(=O)[C@H](C)NC(=O)[C@H](CC(C)C)NC(=O)[C@H](CCCNC(=N)N)NC(=O)[C@H](Cc1cnc[nH]1)NC(=O)[C@@H](NC(=O)[C@@H](N)C(C)C)[C@@H](C)O)C(=O)N[C@@H](CC(C)C)C(=O)N[C@@H](CO)C(=O)N[C@@H](CCCNC(=N)N)C(=O)N[C@@H](CO)C(=O)NCC(=O)NCC(=O)N[C@H](C(=O)N[C@H](C(=O)N[C@@H](CCCCN)C(=O)N[C@@H](CC(N)=O)C(=O)N[C@@H](CC(N)=O)C(=O)N[C@@H](Cc1ccccc1)C(=O)N[C@H](C(=O)N1CCC[C@H]1C(=O)N[C@H](C(=O)N[C@@H](CC(N)=O)C(=O)N[C@H](C(=O)NCC(=O)N[C@@H](CO)C(=O)N[C@@H](CCCCN)C(=O)N[C@@H](C)C(=O)N[C@@H](Cc1ccccc1)C(N)=O)C(C)C)[C@@H](C)O)C(C)C)C(C)C)C(C)C | i | nt | i | nt | nt | i
O=C(NCCOc1ccc(Cl)cc1)c1ccco1 | i | i | i | i | i | i
CCn1cc(CN2CCCC(C(=O)Nc3ccc(-c4cscn4)cc3)C2)cn1 (stereo not given) | nt | i | i | i | i | i
COc1ccc(NC(C)C(=O)Nc2ccc(C#N)cc2)cc1Cl (stereo not given) | i | i | i | i | i | i
Cc1nnc(SCc2cnc(-c3ccc(C(C)C)cc3)s2)n1C | i | i | 27 | i | nt | i
